Among the data in publication PMC7862700, “An all-to-all approach to the identification of sequence-specific readers for epigenetic DNA modifications on cytosine” are binding signal values, retold here.

Test in all cases: DAPPL (digital affinity profiling via proximity ligation, sequencing); 10 mM Tris-HCl pH 7.5, 50 mM NaCl, 1 mM DTT, 4% glycerol, room temperature, 30 min; GST-TFs on glutathione beads, 16-mer random dsDNA library, 0.1% formaldehyde crosslink after washing; high values mean tight binding
Conditions in all cases: protein: recombinant; tags: N-terminal GST; dsDNA, one strand shown

The target in test [1] is T1, FLI1 (Homo sapiens, UniProt Q01543 1-452).
T1 sequence: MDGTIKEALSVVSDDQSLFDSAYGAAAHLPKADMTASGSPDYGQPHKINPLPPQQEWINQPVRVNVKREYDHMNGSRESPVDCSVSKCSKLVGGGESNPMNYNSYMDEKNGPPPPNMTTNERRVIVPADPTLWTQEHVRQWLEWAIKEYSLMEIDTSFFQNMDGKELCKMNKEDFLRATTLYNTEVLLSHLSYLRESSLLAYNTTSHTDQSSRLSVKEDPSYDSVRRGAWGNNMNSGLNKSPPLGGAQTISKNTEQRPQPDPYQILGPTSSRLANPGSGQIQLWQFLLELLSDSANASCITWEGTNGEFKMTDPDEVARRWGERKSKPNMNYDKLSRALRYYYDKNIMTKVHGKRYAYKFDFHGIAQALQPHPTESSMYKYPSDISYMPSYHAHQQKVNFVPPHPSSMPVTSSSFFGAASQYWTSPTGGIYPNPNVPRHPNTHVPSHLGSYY
The method, boiled down:
(§1)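 Each value of binding signal is a hexamer's read frequency for a factor divided by the same hexamer's frequency in the tag-only sample. Barcoded, bead-captured GST fusions of human transcription factors made in yeast were pooled with that sample and incubated with 200 nmole of a random double-stranded 16-mer DNA library in Tris/NaCl/DTT/glycerol buffer at room temperature for 30 min. Washing, 0.1% formaldehyde crosslinking, proximity ligation, PCR and Illumina NextSeq500 sequencing followed.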

The target in test [2] is T2, ELK1 (Homo sapiens, UniProt P19419 1-428).
T2 sequence: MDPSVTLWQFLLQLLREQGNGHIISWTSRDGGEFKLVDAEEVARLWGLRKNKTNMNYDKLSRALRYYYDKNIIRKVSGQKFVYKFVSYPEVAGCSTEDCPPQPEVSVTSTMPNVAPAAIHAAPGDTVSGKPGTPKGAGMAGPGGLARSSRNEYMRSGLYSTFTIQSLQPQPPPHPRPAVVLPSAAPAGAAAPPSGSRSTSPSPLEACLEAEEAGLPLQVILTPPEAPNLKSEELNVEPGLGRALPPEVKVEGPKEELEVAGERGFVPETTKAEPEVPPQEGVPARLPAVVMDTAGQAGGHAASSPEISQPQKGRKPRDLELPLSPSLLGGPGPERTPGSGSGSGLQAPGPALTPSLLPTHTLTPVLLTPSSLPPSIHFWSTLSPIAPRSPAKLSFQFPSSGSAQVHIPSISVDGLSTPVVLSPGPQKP
In outline:
as §1

The target of test [3] is T3, GABPA (Homo sapiens, UniProt Q06546 1-454).
T3 sequence: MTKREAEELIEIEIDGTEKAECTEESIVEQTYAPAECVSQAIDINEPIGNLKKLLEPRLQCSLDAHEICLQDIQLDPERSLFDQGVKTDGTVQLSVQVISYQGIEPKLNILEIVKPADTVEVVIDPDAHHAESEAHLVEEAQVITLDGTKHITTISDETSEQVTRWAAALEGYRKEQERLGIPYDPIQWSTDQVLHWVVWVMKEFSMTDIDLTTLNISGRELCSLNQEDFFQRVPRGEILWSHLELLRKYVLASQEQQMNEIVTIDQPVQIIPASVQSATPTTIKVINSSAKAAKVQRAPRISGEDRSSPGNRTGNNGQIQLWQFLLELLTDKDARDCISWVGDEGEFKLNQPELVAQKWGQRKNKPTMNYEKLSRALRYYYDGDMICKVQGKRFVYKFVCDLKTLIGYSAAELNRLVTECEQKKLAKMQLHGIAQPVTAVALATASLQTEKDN
In outline: as §1

In test [4] the target is T4, ERG (Homo sapiens, UniProt P11308 1-479).
T4 sequence: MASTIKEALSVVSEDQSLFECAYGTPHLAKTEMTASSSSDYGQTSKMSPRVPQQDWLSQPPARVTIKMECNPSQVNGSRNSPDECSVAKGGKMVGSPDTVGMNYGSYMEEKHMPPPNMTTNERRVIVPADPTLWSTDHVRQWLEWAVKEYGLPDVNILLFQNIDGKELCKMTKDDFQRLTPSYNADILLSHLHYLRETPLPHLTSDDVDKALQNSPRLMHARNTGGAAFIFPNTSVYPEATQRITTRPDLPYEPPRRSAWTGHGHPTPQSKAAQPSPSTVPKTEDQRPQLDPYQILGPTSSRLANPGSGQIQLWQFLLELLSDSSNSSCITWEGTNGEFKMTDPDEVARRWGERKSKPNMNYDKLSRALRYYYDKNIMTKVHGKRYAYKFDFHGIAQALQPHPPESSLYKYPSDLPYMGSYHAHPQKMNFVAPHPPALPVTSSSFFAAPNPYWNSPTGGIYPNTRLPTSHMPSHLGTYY
In outline:
as §1

The target of test [5] is ELF1 (Homo sapiens, UniProt P32519 1-619). In outline:
as §1

For test [6], the target named is T5, EHF (Homo sapiens, UniProt Q9NZC4 1-300).
T5 sequence: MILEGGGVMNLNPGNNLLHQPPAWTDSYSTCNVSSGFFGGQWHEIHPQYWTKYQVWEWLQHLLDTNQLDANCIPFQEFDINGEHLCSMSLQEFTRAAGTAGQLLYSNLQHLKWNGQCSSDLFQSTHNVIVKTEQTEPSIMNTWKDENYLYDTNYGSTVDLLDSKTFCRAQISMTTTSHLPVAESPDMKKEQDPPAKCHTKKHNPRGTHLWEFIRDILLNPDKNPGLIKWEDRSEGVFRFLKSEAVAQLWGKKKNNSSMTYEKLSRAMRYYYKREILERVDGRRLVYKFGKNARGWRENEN
In outline: as §1

The target of test [7] is SPI1 (Homo sapiens, UniProt P17947 1-270). In outline: as §1
For test [8], the target named is SPIB (Homo sapiens, UniProt Q01892 1-262). In outline: as §1
SPIB, sequence (Q01892 whole entry): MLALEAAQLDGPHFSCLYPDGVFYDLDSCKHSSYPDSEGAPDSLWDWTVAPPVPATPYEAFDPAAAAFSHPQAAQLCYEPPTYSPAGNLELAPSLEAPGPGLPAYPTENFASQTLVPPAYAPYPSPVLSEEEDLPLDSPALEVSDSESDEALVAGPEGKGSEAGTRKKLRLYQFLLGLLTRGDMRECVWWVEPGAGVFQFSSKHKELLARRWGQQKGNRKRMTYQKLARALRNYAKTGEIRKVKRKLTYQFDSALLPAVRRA
Test [9] addresses T6, ELK3 (Homo sapiens, UniProt P41970 1-407).
T6 sequence: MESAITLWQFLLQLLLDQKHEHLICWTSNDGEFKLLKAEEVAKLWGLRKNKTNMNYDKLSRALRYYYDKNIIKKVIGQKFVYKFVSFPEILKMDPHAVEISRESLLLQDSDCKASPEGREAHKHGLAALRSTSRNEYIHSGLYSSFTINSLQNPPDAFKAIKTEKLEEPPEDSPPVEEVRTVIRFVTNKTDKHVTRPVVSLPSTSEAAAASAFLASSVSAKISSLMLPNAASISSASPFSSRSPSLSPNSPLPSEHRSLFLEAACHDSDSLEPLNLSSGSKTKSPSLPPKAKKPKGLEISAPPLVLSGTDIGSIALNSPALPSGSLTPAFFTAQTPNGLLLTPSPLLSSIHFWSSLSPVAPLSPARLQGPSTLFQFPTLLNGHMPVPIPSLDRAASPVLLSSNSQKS
In outline: as §1

Test [10] deals with T7, FEV (Homo sapiens, UniProt Q99581 1-238).
T7 sequence: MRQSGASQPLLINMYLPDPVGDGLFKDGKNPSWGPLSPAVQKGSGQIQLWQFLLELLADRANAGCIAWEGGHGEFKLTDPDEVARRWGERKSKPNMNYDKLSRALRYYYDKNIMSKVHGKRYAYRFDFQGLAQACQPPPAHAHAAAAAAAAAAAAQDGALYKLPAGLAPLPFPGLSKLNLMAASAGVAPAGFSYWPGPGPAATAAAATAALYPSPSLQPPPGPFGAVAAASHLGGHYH
The method, boiled down:
as §1

The target of test [11] is ETV5 (Homo sapiens, UniProt P41161 1-510). The method, boiled down: as §1
ETV5, sequence (P41161 whole entry): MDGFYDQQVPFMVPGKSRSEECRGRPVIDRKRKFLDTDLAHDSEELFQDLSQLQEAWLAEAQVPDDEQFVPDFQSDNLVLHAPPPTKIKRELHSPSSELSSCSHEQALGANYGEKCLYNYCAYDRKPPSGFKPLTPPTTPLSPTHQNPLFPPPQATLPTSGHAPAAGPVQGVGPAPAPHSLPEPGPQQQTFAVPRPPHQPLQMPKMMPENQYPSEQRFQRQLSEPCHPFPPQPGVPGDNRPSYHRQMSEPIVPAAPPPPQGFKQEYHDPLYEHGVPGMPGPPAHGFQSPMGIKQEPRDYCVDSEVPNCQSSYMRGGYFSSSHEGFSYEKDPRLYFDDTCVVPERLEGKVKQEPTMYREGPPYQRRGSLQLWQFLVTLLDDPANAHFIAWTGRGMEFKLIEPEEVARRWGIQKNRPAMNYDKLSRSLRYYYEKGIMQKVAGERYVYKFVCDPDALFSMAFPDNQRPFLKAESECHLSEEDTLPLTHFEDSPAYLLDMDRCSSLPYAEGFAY
Test [12] has as its target T8, SPIC (Homo sapiens, UniProt Q8N5J4 1-248).
T8 sequence: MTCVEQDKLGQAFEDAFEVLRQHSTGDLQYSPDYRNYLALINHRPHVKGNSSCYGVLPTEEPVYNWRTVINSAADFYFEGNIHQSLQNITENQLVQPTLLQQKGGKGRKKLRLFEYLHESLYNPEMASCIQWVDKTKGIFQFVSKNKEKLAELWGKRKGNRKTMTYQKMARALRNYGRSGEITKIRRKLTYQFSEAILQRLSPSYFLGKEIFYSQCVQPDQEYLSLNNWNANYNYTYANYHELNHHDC
In outline: as §1

For test [13], the target named is ELF4 (Homo sapiens, UniProt Q99607 1-663). The method, boiled down: as §1
ELF4, sequence (Q99607 whole entry): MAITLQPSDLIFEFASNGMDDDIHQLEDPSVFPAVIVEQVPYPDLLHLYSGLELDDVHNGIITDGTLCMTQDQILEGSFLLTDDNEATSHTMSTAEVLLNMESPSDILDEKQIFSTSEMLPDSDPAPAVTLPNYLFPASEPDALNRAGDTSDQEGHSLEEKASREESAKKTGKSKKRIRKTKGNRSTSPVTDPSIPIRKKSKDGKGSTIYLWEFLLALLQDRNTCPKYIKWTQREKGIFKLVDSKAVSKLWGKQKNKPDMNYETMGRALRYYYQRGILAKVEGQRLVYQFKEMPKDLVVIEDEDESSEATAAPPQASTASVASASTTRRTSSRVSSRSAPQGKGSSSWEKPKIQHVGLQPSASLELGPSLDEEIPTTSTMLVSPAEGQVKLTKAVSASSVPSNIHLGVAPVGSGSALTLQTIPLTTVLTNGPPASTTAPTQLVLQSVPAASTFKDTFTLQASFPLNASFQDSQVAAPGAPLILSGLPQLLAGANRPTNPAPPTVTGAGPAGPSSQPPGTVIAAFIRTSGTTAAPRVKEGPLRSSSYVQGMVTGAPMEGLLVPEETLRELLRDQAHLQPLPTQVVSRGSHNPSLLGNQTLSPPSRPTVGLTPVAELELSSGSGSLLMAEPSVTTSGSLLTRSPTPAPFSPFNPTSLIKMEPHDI
In test [14] the target is T9, ELK4 (Homo sapiens, UniProt P28324-2 1-405).
T9 sequence: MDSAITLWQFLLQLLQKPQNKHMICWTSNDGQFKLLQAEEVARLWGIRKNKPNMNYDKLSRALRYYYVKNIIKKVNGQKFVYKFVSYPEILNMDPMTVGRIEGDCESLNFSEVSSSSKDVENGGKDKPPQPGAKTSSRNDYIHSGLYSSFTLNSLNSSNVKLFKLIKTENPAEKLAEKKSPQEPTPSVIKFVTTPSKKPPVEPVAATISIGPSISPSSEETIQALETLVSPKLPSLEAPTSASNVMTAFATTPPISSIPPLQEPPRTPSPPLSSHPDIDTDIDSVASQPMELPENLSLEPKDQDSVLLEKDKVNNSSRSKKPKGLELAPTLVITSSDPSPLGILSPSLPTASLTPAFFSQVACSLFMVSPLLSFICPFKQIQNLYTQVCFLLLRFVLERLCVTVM
The method, boiled down: as §1

In test [15] the target is T10, ETV2 (Homo sapiens, UniProt O00321 1-342).
T10 sequence: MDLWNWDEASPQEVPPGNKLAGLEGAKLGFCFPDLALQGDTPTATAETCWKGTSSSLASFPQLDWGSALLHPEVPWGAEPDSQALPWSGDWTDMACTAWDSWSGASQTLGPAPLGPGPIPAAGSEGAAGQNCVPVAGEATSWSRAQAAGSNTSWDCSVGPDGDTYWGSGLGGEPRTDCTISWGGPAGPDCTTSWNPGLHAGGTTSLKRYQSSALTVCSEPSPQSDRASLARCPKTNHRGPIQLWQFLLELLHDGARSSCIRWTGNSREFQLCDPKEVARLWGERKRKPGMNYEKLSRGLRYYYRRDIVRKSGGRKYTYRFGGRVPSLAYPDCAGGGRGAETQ
In outline:
as §1

For test [16], the target named is T11, ELF3 (Homo sapiens, UniProt P78545 1-371).
T11 sequence: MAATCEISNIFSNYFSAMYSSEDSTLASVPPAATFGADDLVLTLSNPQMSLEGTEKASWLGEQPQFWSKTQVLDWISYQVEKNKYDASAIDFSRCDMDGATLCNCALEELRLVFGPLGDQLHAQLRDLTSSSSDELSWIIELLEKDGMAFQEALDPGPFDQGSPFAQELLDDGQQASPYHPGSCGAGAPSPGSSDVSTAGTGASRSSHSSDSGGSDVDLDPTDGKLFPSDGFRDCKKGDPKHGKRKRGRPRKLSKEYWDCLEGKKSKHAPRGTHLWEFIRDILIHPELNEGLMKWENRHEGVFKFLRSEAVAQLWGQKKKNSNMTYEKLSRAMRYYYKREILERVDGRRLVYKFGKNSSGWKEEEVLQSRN
In outline: as §1

Test [17] addresses ETV1 (Homo sapiens, UniProt P50549 1-477). The method, boiled down:
as §1

ELF1, sequence (P32519 whole entry): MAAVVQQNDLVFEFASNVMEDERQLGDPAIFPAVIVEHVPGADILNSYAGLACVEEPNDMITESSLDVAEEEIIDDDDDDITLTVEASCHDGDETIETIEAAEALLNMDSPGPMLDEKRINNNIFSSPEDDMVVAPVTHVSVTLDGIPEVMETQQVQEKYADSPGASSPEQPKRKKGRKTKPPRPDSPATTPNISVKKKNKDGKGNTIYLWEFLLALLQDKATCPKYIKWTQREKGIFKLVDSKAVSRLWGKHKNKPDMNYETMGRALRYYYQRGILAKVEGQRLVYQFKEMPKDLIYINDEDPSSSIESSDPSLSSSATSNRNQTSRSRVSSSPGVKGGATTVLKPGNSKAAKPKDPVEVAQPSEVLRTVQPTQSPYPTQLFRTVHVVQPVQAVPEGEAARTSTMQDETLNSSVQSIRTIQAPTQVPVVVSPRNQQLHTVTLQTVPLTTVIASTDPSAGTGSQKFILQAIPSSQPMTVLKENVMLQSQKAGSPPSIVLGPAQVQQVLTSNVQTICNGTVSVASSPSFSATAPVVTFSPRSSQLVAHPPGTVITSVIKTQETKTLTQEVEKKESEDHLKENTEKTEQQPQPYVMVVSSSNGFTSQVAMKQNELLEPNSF
ETV1, sequence (P50549 whole entry): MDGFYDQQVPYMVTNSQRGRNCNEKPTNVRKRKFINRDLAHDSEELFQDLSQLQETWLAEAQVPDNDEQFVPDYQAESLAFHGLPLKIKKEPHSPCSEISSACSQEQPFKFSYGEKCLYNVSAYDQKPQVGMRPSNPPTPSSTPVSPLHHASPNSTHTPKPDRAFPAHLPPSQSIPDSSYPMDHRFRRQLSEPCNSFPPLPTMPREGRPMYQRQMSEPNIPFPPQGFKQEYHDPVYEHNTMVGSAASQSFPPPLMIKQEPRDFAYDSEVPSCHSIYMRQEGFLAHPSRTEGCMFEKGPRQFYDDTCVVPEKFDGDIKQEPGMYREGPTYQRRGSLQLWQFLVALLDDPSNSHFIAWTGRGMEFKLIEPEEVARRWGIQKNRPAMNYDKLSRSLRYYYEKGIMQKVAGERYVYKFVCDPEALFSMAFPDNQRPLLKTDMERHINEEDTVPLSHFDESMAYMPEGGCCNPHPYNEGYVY

Regarding CGGATA, the binding signal in [1] was 1.15 fold enrichment (6-mer frequency, TF over GST control); in [2] it was 1.27 fold enrichment (6-mer frequency, TF over GST control); in [3], 1.09 fold enrichment (6-mer frequency, TF over GST control); in test [4], 1.5 fold enrichment (6-mer frequency, TF over GST control); in test [5], 1.16 fold enrichment (6-mer frequency, TF over GST control); in test [6], 1.19 fold enrichment (6-mer frequency, TF over GST control). The binding signal in test [7] is 1.1 fold enrichment (6-mer frequency, TF over GST control); in test [8], 1.15 fold enrichment (6-mer frequency, TF over GST control); in test [9], 1.33 fold enrichment (6-mer frequency, TF over GST control); in test [10], 2.83 fold enrichment (6-mer frequency, TF over GST control); in test [11], 1.34 fold enrichment (6-mer frequency, TF over GST control); in test [12] it was 1.2 fold enrichment (6-mer frequency, TF over GST control). Moreover, the binding signal in [13] was 1.03 fold enrichment (6-mer frequency, TF over GST control); in [14], 1.16 fold enrichment (6-mer frequency, TF over GST control); in [15], 1.23 fold enrichment (6-mer frequency, TF over GST control); in test [16], 1.31 fold enrichment (6-mer frequency, TF over GST control); in test [17], 1.26 fold enrichment (6-mer frequency, TF over GST control).
